Test results reported in paper PMC7819943, “Rice protein-binding microarrays: a tool to detect cis-acting elements near promoter regions in rice”.
In all, about 68,000 sequences were measured (“fluorescence intensity (a.u.)”: median about 9,100, highest 2% from about 16,000 on). Many of the other results were omitted from the sample, so the highest values are more common in it than they were.

target: OsWRKY34 (Oryza sativa, UniProt Q0JBA9 1-250); assay: protein-binding microarray (RPBM); PBS, 2% BSA, 51.3 ng/ul salmon testes DNA, 50 uM zinc acetate, 200 nM TF, 25 C, 1 h; high values mean tight binding; conditions: protein: recombinant; tags: N-terminal polyhistidine and DsRed monomer fusion (pET32a); label: CyDye5-dUTP incorporated in the synthesized complementary strand; 3' TTTTT single-stranded linker to array surface; dsDNA, one strand shown
How it was run: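 In PBS with 2% BSA, salmon testes DNA and 50 µM zinc acetate, 200 nM protein was incubated on a custom Agilent array at 25 °C for 1 h and then washed off. The array had been made double-stranded by primer extension with Cy5-dUTP and blocked with 2% BSA. The proteins were transcription factors fused N-terminally to polyhistidine and DsRed, expressed in E. coli BL21-CodonPlus and purified on Ni–NTA. The binding signal is per-feature fluorescence intensity (arbitrary units) from an Axon 4000B scanner.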

OsWRKY34, sequence (Q0JBA9 entry or part of it): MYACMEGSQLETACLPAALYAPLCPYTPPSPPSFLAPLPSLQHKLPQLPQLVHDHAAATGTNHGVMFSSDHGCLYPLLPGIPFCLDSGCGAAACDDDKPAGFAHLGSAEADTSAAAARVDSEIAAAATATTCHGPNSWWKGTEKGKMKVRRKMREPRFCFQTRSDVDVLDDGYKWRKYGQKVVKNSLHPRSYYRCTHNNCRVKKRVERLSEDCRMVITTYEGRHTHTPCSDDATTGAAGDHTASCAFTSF

Row | Sequence | binding signal
1 | AGGTGGAGGTGGGGAGGATGCGGGAGAGGGAGGTGATGATCGGAGTCACCTAGTGCAG | 14000 fluorescence intensity (a.u.)
2 | TAAAAAAGTCAACGGCGTTAAACATTTTGGGATGGAGGGACGGAGTCACCTAGTGCAG | 11200 fluorescence intensity (a.u.)
3 | CGCCCCTTGATTCGCCTCGTTTTTTCTTTTCCCTTTTTTTCGGAGTCACCTAGTGCAG | 9920 fluorescence intensity (a.u.)
4 | CCGCTGCTGTTTTCTTTTCTTTTGTAAGTGTGTAACGTTACGGAGTCACCTAGTGCAG | 9400 fluorescence intensity (a.u.)
5 | GGTTGGTTTCTTTCGTTGGATTGTTTCGAGCCAGGGTTTCCGGAGTCACCTAGTGCAG | 16900 fluorescence intensity (a.u.)
6 | AATGTATTTGTCTTATGTTAAATATATTACTACTCTTTTTCGGAGTCACCTAGTGCAG | 8080 fluorescence intensity (a.u.)
7 | TCCTGTGTTTTTTCTGTGTTTTGCAATCCTCTGTTTTACACGGAGTCACCTAGTGCAG | 10900 fluorescence intensity (a.u.)
8 | GCAGAGAGAGGGGAGGAGGGTGGGTGGCGGCGGCGGCTAGCGGAGTCACCTAGTGCAG | 14400 fluorescence intensity (a.u.)
9 | CCCTTTGTCCTGCAGTACGTTTTTCCTTGCATTTTTCTTTCGGAGTCACCTAGTGCAG | 19700 fluorescence intensity (a.u.)
10 | AAGGTATGGTTCTTCATTCTTGTCATTTTCTTTTGCAGCACGGAGTCACCTAGTGCAG | 8220 fluorescence intensity (a.u.)
11 | TCCCTAAAATTTTTCACCCTTTCACATTAAACGTTTAACACGGAGTCACCTAGTGCAG | 11400 fluorescence intensity (a.u.)
12 | ACTCATGGATGCAGGTCCACCTACATACGTACTACCACAACGGAGTCACCTAGTGCAG | 8570 fluorescence intensity (a.u.)
13 | CCCGGCGTCCTCCTGCTTCCCACCGCATCGTCGCTCGCCGCGGAGTCACCTAGTGCAG | 8120 fluorescence intensity (a.u.)
14 | TTTATAGATGGGGAAGGGGTGGCAACTAGAGACGCGACGGCGGAGTCACCTAGTGCAG | 9070 fluorescence intensity (a.u.)
15 | AGACGTATTCCTGTATCCGCCTATCCGTATCTTGGTATCACGGAGTCACCTAGTGCAG | 8300 fluorescence intensity (a.u.)
16 | ATCAACCAGTAATCAATTGACCAAGCGGTTCTTGCGCCTACGGAGTCACCTAGTGCAG | 9780 fluorescence intensity (a.u.)
17 | GGAAAAAGAACAATCTGCGACCAACCTCTTTTTTCTATCCCGGAGTCACCTAGTGCAG | 8980 fluorescence intensity (a.u.)
18 | TCCCGACACCGGCTGTCCACTTCGCTCTGCTCCACGCCGCCGGAGTCACCTAGTGCAG | 8660 fluorescence intensity (a.u.)
19 | CGAGGTTCTTTGCTTCATACTTTTTTTTGGTGTTCTACTTCGGAGTCACCTAGTGCAG | 11200 fluorescence intensity (a.u.)
20 | TTATTTTTCGTTCCTTCTTTTTTTCTCTCTCACTTTTCTCCGGAGTCACCTAGTGCAG | 11300 fluorescence intensity (a.u.)
21 | GCATATGGGGATTCTGGGATTTTGGTTTACAGTCTACATTCGGAGTCACCTAGTGCAG | 8100 fluorescence intensity (a.u.)

Row | Sequence | binding signal
22 | CGGAGATCTTCAGAAACGAGTTATTTTTCCTCGCAAAACGCGGAGTCACCTAGTGCAG | 8690 fluorescence intensity (a.u.)
23 | ACGTAGGAAGGTGGAAGCGGTTTCTTGGGGTTTGGATATGCGGAGTCACCTAGTGCAG | 11000 fluorescence intensity (a.u.)
24 | CTCGCCGCCGTTCGTCTCCGCCGCCACCGCCGCCGCCATGCGGAGTCACCTAGTGCAG | 11300 fluorescence intensity (a.u.)
25 | TTTGGTCAAAGTCAAACTGCTTCTAGTTTGACTAAATTTACGGAGTCACCTAGTGCAG | 17800 fluorescence intensity (a.u.)
26 | GAAGAGCCGGCTCGTTCCTCTCCTTCCCGTTCACATTTCACGGAGTCACCTAGTGCAG | 8260 fluorescence intensity (a.u.)
27 | GTCTCTCTCACCGTCTCCGTGCTCCTCCGCCGCCCAAGGGCGGAGTCACCTAGTGCAG | 12900 fluorescence intensity (a.u.)
28 | GGTGGGTAGTTTTCTGCGTTTTCTTTTGTATTTTTGGTTGCGGAGTCACCTAGTGCAG | 11500 fluorescence intensity (a.u.)
29 | CCGCTACAACACTCAACACCATACCACATGTCATCTCCGTCGGAGTCACCTAGTGCAG | 8060 fluorescence intensity (a.u.)
30 | GGTTATTTATTTTTATTGGTTTCCCCATTACTGTTGACAGCGGAGTCACCTAGTGCAG | 8360 fluorescence intensity (a.u.)
31 | ACAGGGCTTGGAATAGGTTGGTGTACAGGGCGGTAGCTTACGGAGTCACCTAGTGCAG | 8670 fluorescence intensity (a.u.)
32 | TGAATTTGTGGTTTTTTTTGGGGAGGGTTTTTTTTTTCTTCGGAGTCACCTAGTGCAG | 34600 fluorescence intensity (a.u.)
33 | GGTGGGACGTGGTGGGCGTCAAGGCGGCGGTGGGAGGGGACGGAGTCACCTAGTGCAG | 20400 fluorescence intensity (a.u.)
34 | ATGAGTTCCCAACCGCCACTTACATTAAGTACCACACTCCCGGAGTCACCTAGTGCAG | 8660 fluorescence intensity (a.u.)
35 | CCCTCCCCTCTGCTTCCGTTCCCTTGGGTTGGGTTGTGTTCGGAGTCACCTAGTGCAG | 8480 fluorescence intensity (a.u.)
36 | CATCCCAAAATATTTGACGTCGTTGACTTTTTTAAAAGTGCGGAGTCACCTAGTGCAG | 18000 fluorescence intensity (a.u.)
37 | TTACAAGACTTAATTTCAAGGTCCGTCGATTGTCTCTCCACGGAGTCACCTAGTGCAG | 8830 fluorescence intensity (a.u.)
38 | CACTGCTTCTCACCCAACTCGCGCGCGCCATTCCTTGCCTCGGAGTCACCTAGTGCAG | 11600 fluorescence intensity (a.u.)
39 | CCTTTCACCCGCCCAAACTCATCCATCCATCGATCGCCCTCGGAGTCACCTAGTGCAG | 8560 fluorescence intensity (a.u.)
40 | TTCTCCACGGCAAACCACCACCGGCGTCACCAGCCCACCACGGAGTCACCTAGTGCAG | 8110 fluorescence intensity (a.u.)
41 | TTTGACCAACCGAAACTCGACGGCCCACCCACCAACCACCCGGAGTCACCTAGTGCAG | 9420 fluorescence intensity (a.u.)
42 | ATCGAATGGTTGGTTCGGTTTGGTTTTGATTGATCGATATCGGAGTCACCTAGTGCAG | 22300 fluorescence intensity (a.u.)
